Results as given in PubChem BioAssay (EPA / NIEHS).
Several values for one entry are separate records, joined by “and”; a condition that tells them apart may be missing. Equal values may be shown once. More than one record can exist for a structure, and the calls need not agree. Activity calls are given as the source filed them. How the source made its calls: active means hit-call score of the fitted dose curve at least 0.9, where 1 is the maximum; inactive means score below 0.9.

Tests used:
[1] = APR_HepG2_CellLoss_72hr: Apredica 72-hour HepG2 Assay for Cell Loss (AID 2282915); details: high-content imaging
Method in brief: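 HepG2 cells were exposed for 72 hr to compounds at 0.39–200 uM (ten concentrations, duplicate) in 0.5% v/v final DMSO. Nuclei were stained with Hoechst 33342 after 3.7% formaldehyde fixation, imaged at 20x, and counted; fits bidirectional versus DMSO.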

[2] = APR_HepG2_P-H2AX_72hr: Apredica 72-hour HepG2 Assay for H2AX Phosphorylation (AID 2282916); details: imaging, actives raise or lower the signal;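 further: phospho-histone H2A.x immunostain intensity per cell marking DNA damage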
Procedure: (§1) APR_HepG2_72hr is a cell-based, multiplexed-readout assay that uses HepG2, a human liver cell line, with measurements taken at 72 hours after chemical dosing in a 384-well plate.APR_HepG2_P-H2AX_72hr is one of 10 assay component(s) measured or calculated from the APR_HepG2_72hr assay. It is designed to make measurements of dna content, a form of viability reporter, as detected with fluorescence intensity signals by HCS Fluorescent Imaging technology.Data from the assay component APR_HepG2_P-H2AX_72hr was analyzed into 1 assay endpoint. This assay endpoint, APR_HepG2_P-H2AX_72hr, was analyzed with bidirectional fitting relative to DMSO as the negative control and baseline of activity. Using a type of viability reporter, measures of protein for gain or loss-of-signal activity can be used to understand the signaling at the pathway-level as they relate to the gene . Furthermore, this assay endpoint can be referred to as a primary readout, because this assay has produced multiple assay endpoints where this one serves a signaling function. To generalize the intended target to other relatable targets, this assay endpoint is annotated to the dna binding intended target family, where the subfamily is cellular response to DNA damage stimulus.
(§2) Cells were treated with dimethyl sulfoxide (DMSO) as a solvent control at a final concentration of 0.5% v/v or with compounds in DMSO with a resulting final DMSO concentration of 0.5% v/v. Compound treatment was done at concentrations of 0.39, 0.78, 1.56, 3.12, 6.24, 12.5, 25, 50, 100, and 200 uM in duplicate on each plate. Cells were treated with compounds for 1, 24, or 72 hr. Carbonyl […] m-chloro-phenylhydrazone (CCCP) and taxol were used as positive controls for mitochondrial function and cytoskeletal stability, respectively; DMSO served as the negative control for this experiment. Cells were fixed by the direct addition of 50 uL formaldehyde in Hank's Balanced Salt Solution (HBSS) to a final concentration of 3.7%. After incubation in the fixation medium for 30 min at room temperature (293-298 K), cells were rinsed twice with HBSS and treated with cell permeabilization buffer (16 uL of 0.5% Triton X-100) for 10 min at room temperature (293-298 K) before labeling. For mitochondrial membrane potential and mitochondrial measurements, pre-fixed cells were incubated with 50 uL of MitoTracker Red CMXRos (Invitrogen) at a concentration of 250 nM for 30 min before fixation. In the remaining cases, post-fixed cells were labeled by incubation with a multiplexed mixture of primary antibodies in HBSS for 60 min at room temperature (293-298 K) to detect immunoreactivity of c-Jun (1:500), phospho-histone H3 (1:100), phospho-histone H2A.x (1:200), p53 (1:400), alpha-tubulin (1:200) and Hoechst 33342 (2 ug/mL). […]

[3] = APR_HepG2_MitoMembPot_72hr: Apredica 72-hour HepG2 Assay for Mitochondrial Membrane Potential (AID 2282917); details: imaging, actives raise or lower the signal
Method in brief: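 HepG2 cells exposed 72 h to compounds at 0.39–200 uM (0.5% v/v DMSO, duplicates); MitoTracker Red CMXRos 250 nM loaded 30 min before 3.7% formaldehyde fixation, imaged by HCS fluorescence. Bidirectional fit versus DMSO.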

[4] = APR_HepG2_MitoticArrest_72hr: Apredica 72-hour HepG2 Assay for Mitotic Arrest (AID 2282918); details: high-content imaging, actives raise or lower the signal
Method in brief: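 HepG2 cells treated 72 h at 0.39–200 uM, 0.5% DMSO final; formaldehyde-fixed, stained with Hoechst 33342 and phospho-histone H3 antibody, imaged by high-content fluorescence; bidirectional fit versus DMSO.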

[5] = APR_HepG2_MicrotubuleCSK_72hr: Apredica 72-hour HepG2 Assay for Microtubule CSK Stabilty (AID 2282919); details: HepG2 microtubule cytoskeleton, high-content imaging, actives raise or lower the signal
Method in brief: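 HepG2 human liver cells were dosed for 72 h at ten concentrations from 0.39 to 200 uM in duplicate (0.5% v/v DMSO final). Fixed, permeabilized cells were immunostained for alpha-tubulin (Cy5) with a Hoechst counterstain and imaged at 20x.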

[6] = APR_HepG2_P-H2AX_24hr: Apredica 24-hour HepG2 Assay for H2AX Phosphorylation (AID 2282920); details: high-content imaging, actives raise or lower the signal
Method in brief: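 HepG2 cells dosed 24 h at 0.39–200 uM (10 points, duplicate, 0.5% DMSO final). Formaldehyde-fixed and permeabilized, then immunostained for phospho-H2A.x with Hoechst. Fluorescence quantified by high-content imaging, fitted bidirectionally versus DMSO.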

[7] = APR_HepG2_StressKinase_72hr: Apredica 72-hour HepG2 Assay for Stress Kinase (AID 2282921); details: HepG2 stress kinase (phospho-c-Jun) imaging, actives raise or lower the signal
Method in brief: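 Fluorescence intensity of Cy3-tagged anti-phospho-c-Jun antibody, quantified per cell from Hoechst-defined nuclei across six images per well, served as the read-out following 72 h exposure (0.39–200 uM, 0.5% v/v DMSO).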

[8] = APR_HepG2_StressKinase_24hr: Apredica 24-hour HepG2 Assay for Stress Kinase (AID 2282922); details: HepG2 stress kinase (phospho-c-Jun) imaging, actives raise or lower the signal
Procedure: APR_HepG2_24hr is a cell-based, multiplexed-readout assay that uses HepG2, a human liver cell line, with measurements taken at 24 hours after chemical dosing in a 384-well plate.APR_HepG2_StressKinase_24hr is one of 10 assay component(s) measured or calculated from the APR_HepG2_24hr assay. It is designed to make measurements of enzyme activity, a form of enzyme reporter, as detected with fluorescence intensity signals by HCS Fluorescent Imaging technology.Data from the assay component APR_HepG2_StressKinase_24hr was analyzed into 1 assay endpoint. This assay endpoint, APR_HepG2_StressKinase_24hr, was analyzed with bidirectional fitting relative to DMSO as the negative control and baseline of activity. Using a type of enzyme reporter, measures of protein for gain or loss-of-signal activity can be used to understand the signaling at the pathway-level as they relate to the gene . Furthermore, this assay endpoint can be referred to as a primary readout, because this assay has produced multiple assay endpoints where this one serves a signaling function. To generalize the intended target to other relatable targets, this assay endpoint is annotated to the cell cycle intended target family, where the subfamily is stress response.
as §2, with “ug/mL). Cells were labeled for multiplexed imaging on two separate plates: a) Hoechst 33342, MitoTracker Red, phospho-histone H3, and alpha-tubulin, and b) Hoechst 33342, phospho-histone H2A.x, and c-Jun. A final rinse with HBSS (50 uL) was performed before analysis. The primary and secondary antibodies for the proteins were phospho-histone H3 (rabbit anti-phospho-histone H3 and FITC-donkey anti-rabbit IgG), phospho-histone H2A.x (mouse anti-phospho-histone H2A.x and FITC-donkey anti-mouse IgG), c-Jun (rabbit anti-phospho-c-Jun and Cy3-donkey anti-rabbit IgG), p53 (sheep anti-p53 and Cy5-donkey anti-sheep IgG), alpha-tubulin (mouse anti-alpha-tubulin and Cy5-donkey anti-mouse IgG).” for “ug/mL).”

[9] = APR_HepG2_p53Act_72hr: Apredica 72-hour HepG2 Assay for p53 Activation (AID 2282923); details: high-content imaging, actives raise or lower the signal;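 further: average cellular p53 protein immunofluorescence intensity in HepG2 cells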
Procedure: as §1, with “384-well plate.APR_HepG2_p53Act_72hr” for “384-well plate.APR_HepG2_P-H2AX_72hr”, “component APR_HepG2_p53Act_72hr” for “component APR_HepG2_P-H2AX_72hr”, “endpoint, APR_HepG2_p53Act_72hr,” for “endpoint, APR_HepG2_P-H2AX_72hr,”, “gene TP53.” for “gene .”, “is tumor suppressor.” for “is cellular response to DNA damage stimulus.”
as §2, with “ug/mL). Cells were labeled for multiplexed imaging on two separate plates: a) Hoechst 33342, MitoTracker Red, phospho-histone H3, and alpha-tubulin, and b) Hoechst 33342, phospho-histone H2A.x, and c-Jun. A final rinse with HBSS (50 uL) was performed before analysis. The primary and secondary antibodies for the proteins were phospho-histone H3 (rabbit anti-phospho-histone H3 and FITC-donkey anti-rabbit IgG), phospho-histone H2A.x (mouse anti-phospho-histone H2A.x and FITC-donkey anti-mouse IgG), c-Jun (rabbit anti-phospho-c-Jun and Cy3-donkey anti-rabbit IgG), p53 (sheep anti-p53 and Cy5-donkey anti-sheep IgG), alpha-tubulin (mouse anti-alpha-tubulin and Cy5-donkey anti-mouse IgG).” for “ug/mL).”

[10] = APR_HepG2_MitoMass_72hr: Apredica 72-hour HepG2 Assay for Mitochondrial Mass (AID 2282924); details: high-content imaging, actives raise or lower the signal;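 further: MitoTracker Red CMXRos stain intensity per cell imaged as mitochondrial mass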
Method in brief: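 HepG2 cells were exposed for 72 hr to compounds at 0.39–200 uM (ten concentrations, duplicate, 0.5% v/v DMSO final). Live cells were stained with 250 nM MitoTracker Red CMXRos for 30 min, then fixed in 3.7% formaldehyde and imaged by HCS fluorescence.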

Measured: AC50

C[C@]12CC[C@@H]3c4ccc(O)cc4CC[C@H]3[C@@H]1CC[C@@H]2O
active: [1] 28.6 µM | [2] 30.7 µM | [4] 32.8 µM | [6] 24.5 µM | [9] 25.6 µM
inactive: [3] | [5] | [7] | [8] | [10]

CC/C(=C(\c1ccccc1)c1ccc(OCCN(C)C)cc1)c1ccccc1
active: [1] 13.3 µM and 17.4 µM | [2] 53.9 µM and 59 µM | [3] 30.7 µM | [4] 9.78 µM and 3.59 µM | [6] 11.6 µM and 19.7 µM | [7] 63.4 µM and 100 µM | [8] 32.1 µM | [9] 6.04 µM | [10] 152 µM
inactive: [3] | [5] | [8] | [9] | [10]

O=C(c1ccc(OCCN2CCCCC2)cc1)c1c(-c2ccc(O)cc2)sc2cc(O)ccc12
inactive: all assays above

C#C[C@]1(O)CC[C@H]2[C@@H]3CCc4cc(O)ccc4[C@H]3CC[C@@]21C
active: [1] 34.6 µM | [2] 70.6 µM | [4] 58.1 µM | [6] 83.4 µM | [9] 28.5 µM
inactive: [3] | [5] | [7] | [8] | [10]
